The panel holds about 83,000 compounds, 20% with a hit somewhere; the sample as a whole holds those more often.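 Cell lines were cultured in 96-well plates, exposed to a single compound concentration, and assessed for percent growth 48 hours later.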 A number with no mark means an inactive call. Activity calls are given as the source filed them. How the source made its calls: active means growth percent below 10; inactive means the rest.

13 compounds from PubChem BioAssay (NCI) can be followed below.

Assay in all cases: NCI-60 one-dose screen, 48 h (100 = growth as untreated, 0 = no growth, -100 = all killed)
Settings in all cases: 10 µM unless noted

Assay [1] concerns SK-MEL-2 melanoma.
The test system of assay [2] is EKVX NSCLC.
In assay [3] the test system is SN12C renal.
The test system of assay [4] is UO-31 renal.
Assay [5] concerns TK-10 renal.
Assay [6] has as its system ACHN renal.
Assay [7] relates to A498 renal.
For assay [8], the system named is CCRF-CEM leukemia.
In assay [9] the test system is MOLT-4 leukemia.
Assay [10] has as its system SR leukemia.

`Cc1ccc(C(=O)/C(=C/c2ccc([N+](=O)[O-])cc2)S(=O)Cc2ccccc2)cc1` (stereo not given): the growth is 57.9% in [1]; 30.3% in [2]; -41.1% (active) in [3]; -83.7% (active) in assay [4]; 6.85% (active) in assay [5]; -52.8% (active) in assay [6]. Also, the growth is 41% in [7], 6.67% (active) in assay [8], 1.79% (active) in [9] and 0.101% (active) in assay [10].

`O=C(Nc1cc(Br)ccn1)c1cc2cc(Nc3nc(-c4ccccc4)nc4ccccc34)ccc2oc1=O`: the growth in [1] is 90.8%; in [2], 109%; in [3], 110%; in [4], 75.4%; in [5] it was 106%; in [6], 103%. Further, the growth in [7] is 112%; in [8], 107%; in assay [9], 100%; in assay [10], 82.2%.

As for `COc1cc(-c2csc(NC(=O)Nc3ccc(Cl)cc3)n2)cc(OC)c1OC`, the growth in [1] is 29.3%; in assay [2] it was 26%; in assay [3], 27.5%; in assay [4] it was 16.9%; in [5] it was 26.6%; in [6], 18.3%. The growth in assay [7] was 21.7%; in [8], 6.31% (active); in assay [9], -17% (active); in [10] it was 33.7%.

For `CNC(=O)c1cc(Oc2ccc3c(c2)sc2nc(-c4ccc(NC(C)=O)cc4)cn23)ccn1`, the growth in assay [1] is 45.2%; in [2], 54.7%; in [3] it was 52%; in assay [4], 43.9%; in assay [5] it was 61.4%; in [6] it was 52%. Further, the growth in assay [7] is -6.27% (active); in [8], 78.8%; in assay [9], 72.7%; in assay [10], 25.7%.

Consider `O=C1NCc2ccc3c(-c4cccc(Cl)c4)c[nH]c3c21`, for which the growth is 38.6% in [1]; 28.7% in [2]; 36.8% in assay [3]; 44.8% in assay [4]; 46.2% in [5]; 48.4% in [6]. Also, the growth is 24.7% in assay [7], 17.4% in assay [8], 18.1% in assay [9] and 20.4% in assay [10].

In the case of `CC(C)(C)c1nc2c(s1)c1nc(N)ncc1c1ccc(NS(=O)(=O)c3c(F)cccc3F)c(F)c12`, the growth in [1] was 50%; in [2], 60.5%; in [3], 58.9%; in assay [4] it was 28.9%; in assay [5], 64.4%; in assay [6], 22.6%. For the same compound, the growth is -2.96% (active) in assay [7], 73.3% in [8], 59.5% in assay [9] and 42.3% in assay [10].

For the compound `CCOC(=O)c1c(C(F)(F)F)n([O-])c2ccc(Cl)cc2[n+]1=O`, the growth is -57.2% (active) in assay [1]; -8.8% (active) in assay [2]; -21.4% (active) in assay [3]; -44.3% (active) in assay [4]; -92.7% (active) in assay [5]; -97.8% (active) in assay [6]. Besides, the growth in assay [7] was -76.4% (active); in [8], -45.7% (active); in assay [9] it was -48.5% (active); in assay [10], -33.6% (active).

As to `CCc1ccc(OCc2ccccc2C(=O)Nc2ccc3nc(C)cc(N)c3c2)cc1`, the growth in assay [1] was -83.1% (active); in [2], -56.2% (active); in assay [3], -79.7% (active); in assay [4], -98.5% (active); in assay [5] it was -93.5% (active); in assay [6], -100% (active). Also, the growth in [7] is -94.3% (active); in [8], -53.4% (active); in assay [9], -74.4% (active); in assay [10] it was -61.2% (active).

As to `C=C1C(=O)O[C@H]2[C@H]1CC/C(COC(=O)CCCCCCCC(=O)OC/C1=C/CC[C@@]3(C)O[C@H]3[C@H]3OC(=O)C(=C)[C@@H]3CC1)=C\CC[C@@]1(C)O[C@@H]21`, the growth was 59.9% in assay [1]; 18.5% in [2]; 4.85% (active) in assay [3]; -22.1% (active) in [4]; 3.41% (active) in [5]; -24.8% (active) in [6]. In addition, the growth in assay [7] is 109%; in assay [8], 5.92% (active); in assay [9] it was 2.39% (active); in assay [10] it was 0.728% (active).

Turning to `COc1ccc(Cl)c([N+](=O)[O-])c1`, the growth in assay [1] was 104%; in assay [2] it was 103%; in [3], 99%; in assay [4], 90.6%; in assay [5], 95.8%; in assay [6] it was 107%. Moreover, the growth is 113% in assay [7], 109% in assay [8], 95.2% in [9] and 93.1% in assay [10].

Regarding `O=C(/C(=C/c1ccc([N+](=O)[O-])cc1)SCc1ccc(Cl)cc1)c1ccc(F)cc1`, the growth in assay [1] was 81.3%; in assay [2] it was 59.7%; in assay [3], 45.9%; in assay [4], 45.8%; in [5] it was 94.7%; in assay [6], 54%. Moreover, the growth in [7] is 70.5%; in assay [8] it was 4.66% (active); in [9], 7.69% (active); in assay [10] it was 0.569% (active).

For the compound `CCn1cc(C(=O)O)c(=O)c2cc(F)c(N3CCN(CC(=O)Nc4ccc(/C(C)=N/OC)cc4)CC3)cc21`, the growth is 109% in assay [1]; 95.5% in [2]; 101% in assay [3]; 79.9% in [4]; 101% in assay [5]; 103% in assay [6]. Also, the growth in assay [7] is 92.9%; in assay [8], 105%; in [9] it was 96.4%; in assay [10], 82.6%.

In the case of `CNCc1cccc2c1OCCOCCOCCN(CCN1CCOCC1)S(=O)(=O)c1ccc(cc1)-c1cnc(N)c(n1)C(=O)N2`, the growth in [1] was 60.9%; in assay [2], 74.8%; in assay [3], 68.4%; in assay [4] it was 55.6%; in [5] it was 43.9%; in assay [6], 36.7%. In addition, the growth in [7] was 44.4%; in assay [8], 18%; in [9] it was -1.99% (active); in assay [10] it was 7.93% (active).
